Assay outcomes (PubChem)
This is a sample that favours compounds with a hit; in the whole collection about 12% have one here.
Sfp PPTase inh = inhibitors of Bacillus subtilis Sfp phosphopantetheinyl transferase. Q9F4F7. Biochemical Sfp PPTase activity, qHTS. Potency, µM, hits mostly inhibitors. 310,000 tested, 3.5% active;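 note: the enzyme is Sfp with the accession as filed and its product quenches rhodamine fluorescence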
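Step 1, compound plus 15 nM Sfp-PPTase, 15 min, room temperature. Step 2, add rhodamine-CoA (5 uM) and BHQ-2-YbbR (12.5 uM). Step 3, read 525/598 nm fluorescence at 0 and 30 min.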
JMJD2A Tudor = JMJD2A Tudor domain (human) inhibition; AID 504339; AlphaScreen JMJD2A-Tudor / H3K4me3 peptide binding; 390,000 tested, 4.4% active; Potency, µM (titrated, usually from 114 µM), hits mostly inhibitors; note: nearly all actives have a fitted effect of over 50% in size
PLK1 PBD inh = blocks phosphopeptide binding to human PLK1 polo-box domain; Potency, µM, most hits filed as inhibitors; AID 720504; P53350; 360,000 tested, 2.8% active; Plk1 PBD binding of FITC phosphopeptide, fluorescence polarization; note: series mostly up to about 57 µM; nearly all actives have a fitted effect of over 65% in size
Target sequence (P53350 whole entry, looked up, the tested form may be a part): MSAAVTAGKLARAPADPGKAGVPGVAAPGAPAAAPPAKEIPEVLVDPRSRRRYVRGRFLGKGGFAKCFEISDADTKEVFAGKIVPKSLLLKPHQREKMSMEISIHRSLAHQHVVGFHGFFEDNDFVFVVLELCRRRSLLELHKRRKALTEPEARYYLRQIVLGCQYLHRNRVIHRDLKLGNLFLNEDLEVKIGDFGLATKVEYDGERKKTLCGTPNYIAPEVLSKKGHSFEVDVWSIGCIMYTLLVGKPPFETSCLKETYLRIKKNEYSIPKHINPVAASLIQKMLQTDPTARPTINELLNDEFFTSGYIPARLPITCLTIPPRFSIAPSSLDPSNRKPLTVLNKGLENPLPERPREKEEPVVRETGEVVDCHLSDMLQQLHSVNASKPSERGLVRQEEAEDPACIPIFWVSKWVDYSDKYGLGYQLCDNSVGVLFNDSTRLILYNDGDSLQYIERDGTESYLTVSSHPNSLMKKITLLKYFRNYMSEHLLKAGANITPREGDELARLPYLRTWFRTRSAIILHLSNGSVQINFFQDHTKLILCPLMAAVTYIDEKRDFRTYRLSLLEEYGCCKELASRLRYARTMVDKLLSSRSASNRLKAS
HP1b chromo inh = HP1-beta chromodomain-methylated histone interaction inhibition; P83916; AlphaScreen HP1-beta / biotin-H3K9me3 peptide binding; Potency, µM (series often up to 114 µM), actives largely listed as inhibitors; 390,000 tested, 0.56% active; AID 540317; note: nearly all actives have a fitted effect of over 70% in size
Target sequence (P83916 whole entry, looked up): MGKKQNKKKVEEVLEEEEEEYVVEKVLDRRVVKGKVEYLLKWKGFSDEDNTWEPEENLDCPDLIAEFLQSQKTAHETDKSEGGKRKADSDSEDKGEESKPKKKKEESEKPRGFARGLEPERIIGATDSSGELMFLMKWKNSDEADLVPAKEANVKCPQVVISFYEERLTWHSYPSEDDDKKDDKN
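AlphaScreen: HP1-beta (50 nM) preformed 30 min with biotin-H3(1-18)K9me3 peptide (50 nM) in PBS pH 7.4, 0.01% Tween-20. Compound added for 30 min at RT, then streptavidin donor/nickel chelate acceptor beads (10 ug/mL) for 30 min.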
BAZ2B block = inhibitors of human BAZ2B bromodomain. Potency, µM (highest dose often 114 µM), hits mostly inhibitors. AlphaScreen BAZ2B-H3K14Ac peptide displacement. AID 504333. 360,000 tested, 4.4% active; note: nearly all actives have a fitted effect of over 60% in size
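Inhibition is scored as reduced AlphaScreen emission. The BAZ2B/b-H3(5-23)K14Ac complex (50 nM each) in PBS pH 7.4, 0.01% Tween-20 meets compound (up to 110 uM) for 30 min at RT before bead addition.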
G9a inh = G9a (human) methyltransferase inhibition; Q96KQ7; G9a H3K9 monomethylation, AlphaScreen, 2 h; Potency, µM (titrated, usually from 102 µM), usual class: inhibitors; 350,000 tested, 8.8% active; note: nearly all actives have a fitted effect of over 75% in size
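AlphaScreen read-out: biotin-H3K9 peptide (500 nM) methylation by 20 nM enzyme with 20 uM SAM, 2 h at room temperature after 15 min compound preincubation; anti-monomethyl H3K9 antibody plus donor/acceptor beads, 10 min dark.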
Each line names hits and unclear results; the compound was inactive in the other large screens. Calls come from the whole dose curve; as a rule, active = well fitted curve in the direction sought with a large enough effect; inconclusive = small, poorly fitted or top-dose-only effect, or another doubt; inactive = no such curve, though single readings can be large; an effect the other way counts as inactive or inconclusive.

Cc1ccc(-c2c(C#N)c(N)nc3c2CCCCCC3)o1	none
O=S(=O)(Cc1ccccc1)c1cnc2ccccc2n1	G9a inh inconclusive
COc1cc(NC(=O)CC(C)n2nc(C)cc2C)cc(OC)c1 (centres undefined)	none (no result: Sfp PPTase inh, PLK1 PBD inh)
CC(c1ccccc1)n1c(-c2ccc(C(C)(C)C)cc2)n[nH]c1=S (centres undefined)	JMJD2A Tudor inconclusive, BAZ2B block inconclusive, G9a inh 31.6µM
COc1ccc(OC)c2c(C)cc(N3CCCN(C)CC3)nc12	none
COc1cccc(NS(=O)(=O)c2ccc(NC(C)=O)cc2)c1	none
CC(=O)C1=C(C)NC(C)=C(C(C)=O)C1c1ccc(-c2ccccc2Cl)o1	Sfp PPTase inh inconclusive, G9a inh inconclusive
CN1CCN(c2ccc(NC(=O)COc3cccc4ccccc34)cc2)CC1	JMJD2A Tudor inconclusive, BAZ2B block inconclusive, G9a inh inconclusive
O=C(O)c1ccccc1NC(=O)c1cc2ccccc2oc1=O	Sfp PPTase inh inconclusive, G9a inh 50.1µM
Cc1nnc(SC(C)C(=O)Nc2ccc(Cl)cc2Cl)[nH]c1=O (centres undefined)	none (no result: Sfp PPTase inh, BAZ2B block, G9a inh)
CCOC(=O)CSc1nc2c(sc3ccccc32)c(=O)n1CCO	JMJD2A Tudor 56.2µM (no result: Sfp PPTase inh, PLK1 PBD inh)
CC1=C(C(=O)OC(C)C)C(c2ccc(Cl)cc2)n2c(s/c(=C\c3ccc(OCC(=O)O)cc3)c2=O)=N1 (centres undefined)	JMJD2A Tudor inconclusive, HP1b chromo inh inconclusive, BAZ2B block 45µM, G9a inh inconclusive
Clc1ccccc1-c1nnc2sc(-c3ccc4c(c3)OCO4)nn12	Sfp PPTase inh 10µM, JMJD2A Tudor inconclusive, PLK1 PBD inh 4.7µM, HP1b chromo inh inconclusive, G9a inh 1.8µM
Cc1ccc(NC2CCCN(C(=O)c3ccoc3)C2)cc1C (centres undefined)	BAZ2B block inconclusive, G9a inh 79µM
CC(C)C(NC(=O)c1ccccc1)C(=O)OCC(=O)N1CCCC1 (centres undefined)	G9a inh inconclusive (no result: Sfp PPTase inh)
CCn1nc(C(=O)OCC(=O)c2ccc3c(c2)OCCO3)c2ccccc2c1=O	JMJD2A Tudor 50µM, PLK1 PBD inh 21µM, G9a inh inconclusive
NS(=O)(=O)c1cc(C(=O)N2CCNC(=O)C2)ccc1Cl	none
C[C@H]1CCC2[C@](C)(CO)[C@@H](O)CC[C@]2(C)[C@@]12CCC(CO)(CCO)O2 (some centres undefined)	none
CCn1c(COc2ccc3c(c2)OCO3)nnc1SCC(=O)c1ccc(Cl)cc1	G9a inh 50µM
COc1ccc(C(=O)N2CCc3ccccc32)cc1	none
Nc1ccc2nc(SCC(=O)c3ccccc3)sc2c1	BAZ2B block inconclusive, G9a inh 44.7µM
Cc1cc(-c2nnc(CCC(=O)NCc3cccc(C(F)(F)F)c3)o2)no1	none
CC(C)CNC(=O)CN(C1CCCCC1)S(=O)(=O)c1ccccc1	none
CCOC(=O)C1CN(S(=O)(=O)c2cccc(C(F)(F)F)c2)c2cc(CC(=O)OC)ccc2O1 (centres undefined)	none
Cc1ccccc1N=CC1=C(O)c2ccccc2C1=O	G9a inh 45µM
COc1ccccc1-c1nnc(C2CCN(S(=O)(=O)c3ccc(F)c(C)c3)CC2)o1	G9a inh inconclusive (no result: Sfp PPTase inh, PLK1 PBD inh)
Cc1ccc(Cn2ncc3c(NN)ncnc32)cc1	JMJD2A Tudor inconclusive, BAZ2B block 50µM, G9a inh inconclusive
N#Cc1c(Sc2ncc(C(F)(F)F)cc2Cl)nsc1C/C=N\OCc1c(F)cccc1Cl	JMJD2A Tudor inconclusive, BAZ2B block 40µM, G9a inh 10µM
COc1cccc(C(=O)NC(=S)Nn2cnnc2)c1OC	Sfp PPTase inh 22µM, PLK1 PBD inh 24µM, BAZ2B block inconclusive, G9a inh 14µM
Cc1ccc(OCC(=O)Nc2ccc(S(=O)(=O)Nc3ncccn3)cc2)c(C(C)(C)C)c1	G9a inh 14µM (no result: Sfp PPTase inh, PLK1 PBD inh)
Cc1[nH]n(-c2ccccc2)c(=O)c1C=Nc1ccc(S(=O)(=O)NC(N)=O)cc1	G9a inh inconclusive
Nc1nc(SCC(=O)c2cc(F)ccc2F)n[nH]1	G9a inh 40µM
Cc1c(N=NC2=C(O)CCCC2=O)c(=O)n(-c2ccccc2)n1C	Sfp PPTase inh 14.1µM, JMJD2A Tudor 14.1µM, HP1b chromo inh inconclusive, BAZ2B block 22.4µM, G9a inh 8.91µM
C/C(=N/NC(=O)CNS(=O)(=O)c1ccc(C)cc1)c1cccc([N+](=O)[O-])c1	none
CCc1cc2ccc(OC)cc2nc1SCC(=O)NNC(=O)c1ccco1	G9a inh 50.1µM
Cc1c(N=Nc2ccc(O)cc2)c(=O)n(-c2ccccc2)n1C	BAZ2B block inconclusive
S=C1NC2=C(CCC/C2=C\c2ccccc2)C(c2ccccc2)N1 (centres undefined)	Sfp PPTase inh 22.4µM, JMJD2A Tudor inconclusive, PLK1 PBD inh inconclusive, BAZ2B block inconclusive, G9a inh 8.91µM
CC(Sc1nnc(-c2ccc(Cl)cc2Cl)n1Cc1ccccc1)C(=O)Nc1nccs1 (centres undefined)	JMJD2A Tudor 79.4µM, PLK1 PBD inh inconclusive, HP1b chromo inh inconclusive
C/C(=N\NC(N)=S)C1(C)CCCCC1	Sfp PPTase inh inconclusive, JMJD2A Tudor 35µM, G9a inh 50µM
O=C(CSc1nnc(C2CCCCC2)n1Cc1ccccc1)NCc1ccco1	JMJD2A Tudor 28.2µM, PLK1 PBD inh 26.7µM, HP1b chromo inh inconclusive, G9a inh inconclusive
CC(=O)Nc1ccc2nc(SCC(=O)NCCOc3ccccc3)sc2c1	JMJD2A Tudor inconclusive, PLK1 PBD inh 3.4µM, BAZ2B block inconclusive
COc1ccc(N(CC(=O)N2CCCCCC2)S(=O)(=O)c2ccccc2[N+](=O)[O-])c(OC)c1	none
CCN(Cc1ccccc1)C(=O)CCS(=O)(=O)c1ccc2c(c1)n(C)c(=O)c(=O)n2C	none
Cc1cccc(C)c1NC(=O)CN(C)C(=O)c1ccc(N2C(=O)CCC2=O)cc1	G9a inh inconclusive (no result: Sfp PPTase inh)
COc1cc(C(CC(=O)O)n2cnnn2)ccc1OC(C)C (centres undefined)	none (no result: BAZ2B block)
CCC(C(=O)Nc1ccccc1Cl)n1nc(C)c2c(C)n(-c3ccccc3)nc2c1=O (centres undefined)	JMJD2A Tudor inconclusive, PLK1 PBD inh 21.2µM
CC(=O)C1=C(O)C(=O)N(c2ccc(Br)cc2)C1c1ccc(Br)cc1 (centres undefined)	BAZ2B block inconclusive, G9a inh 50.1µM
COc1ccc(C(=O)NNC(=S)Nc2ccccc2)cc1	G9a inh 45µM
CCOC(=O)c1ccc(CNC(=O)c2cc(COc3ccccc3SC)on2)o1	none
CCCCCCC(=O)N1C/C=C\C(c2ccc(OC)cc2)N(Cc2ccc(F)cc2)C(=O)C1Cc1ccccc1 (centres undefined)	none (no result: PLK1 PBD inh, BAZ2B block, G9a inh)
COc1ccc(OC)c(NCCN2C(=O)c3ccccc3C2=O)c1	none (no result: Sfp PPTase inh, JMJD2A Tudor, HP1b chromo inh, BAZ2B block, G9a inh)
CCOc1ccc2[nH]c(=O)c(CN(Cc3cccs3)C(CC)c3nnnn3C(C)(C)CC)cc2c1 (centres undefined)	PLK1 PBD inh 8.4µM, HP1b chromo inh inconclusive
Cn1c(CCNC(=O)c2cccs2)n[nH]c1=S	JMJD2A Tudor 17.8µM, G9a inh 22.4µM
Cc1ccc(S(=O)(=O)N2CCOCC2)cc1NC(=O)CNC1CCCC1	JMJD2A Tudor 5.01µM (no result: G9a inh)
CCN1C(=NCC2CC2)N[C@@H](c2ccccc2)C(C(=O)OC)=C1C	JMJD2A Tudor inconclusive
CCc1ccc(OCCCCN(C)Cc2ccccc2)cc1	JMJD2A Tudor 14µM, HP1b chromo inh inconclusive, BAZ2B block inconclusive (no result: G9a inh)
COCCNC(=S)Nc1ccc2nc(N3CCCC3)cc(C)c2c1	G9a inh 71µM
CC1C[N+](=C2C=C(N3CCOCC3)CC(C)(C)C2)CC(C)O1 (centres undefined)	Sfp PPTase inh inconclusive, JMJD2A Tudor inconclusive, PLK1 PBD inh inconclusive, HP1b chromo inh 25µM
Cc1cc(NS(=O)(=O)c2ccc(Nc3nc(-c4sc(C)nc4C)cs3)cc2)no1	none (no result: JMJD2A Tudor, PLK1 PBD inh, HP1b chromo inh)
